{
  "source": "PubChem BioAssay AID1159580",
  "about": "(chemical genetic matrix, 2015)",
  "experiment": "chemical genetic growth profiling, strain panel (AID 1159580);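 further: tested at 20 µM; growth read once vehicle control cultures reached saturation at 30 °C; 1 = growth at the plate median or of vehicle wells; lower values mean less growth of the strain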",
  "conditions": "growth OD",
  "key": {"[1]": {"conditions": "S. cerevisiae deletion strains, locus YAL013W, strain DEP1, hits give low values"}, "[2]": {"conditions": "S. cerevisiae deletion strains, locus YBR229C, strain ROT2, hits give low values"}, "[3]": {"conditions": "S. cerevisiae deletion strains, locus YDL101C, strain DUN1, hits give low values"}, "[4]": {"conditions": "S. cerevisiae deletion strains, locus YDL134C, strain PPH21, hits give low values"}, "[5]": {"conditions": "S. cerevisiae deletion strains, locus YDR150W, strain NUM1, hits give low values"}, "[6]": {"conditions": "S. cerevisiae deletion strains, locus YEL061C, strain CIN8, hits give low values"}, "[7]": {"conditions": "S. cerevisiae deletion strains, locus YGR078C, strain PAC10, hits give low values"}, "[8]": {"conditions": "S. cerevisiae deletion strains, locus YHR030C, strain SLT2, hits give low values"}, "[9]": {"conditions": "S. cerevisiae deletion strains, locus YHR087W, strain rtc3, hits give low values"}, "[10]": {"conditions": "S. cerevisiae deletion strains, locus YJL187C, strain SWE1, hits give low values"}, "[11]": {"conditions": "S. cerevisiae deletion strains, locus YJR043C, strain POL32, hits give low values"}, "[12]": {"conditions": "S. cerevisiae deletion strains, locus YJR075W, strain HOC1, hits give low values"}, "[13]": {"conditions": "S. cerevisiae deletion strains, locus YKL190W, strain CNB1, hits give low values"}, "[14]": {"conditions": "S. cerevisiae deletion strains, locus YLR039C, strain RIC1, hits give low values"}, "[15]": {"conditions": "S. cerevisiae deletion strains, locus YLR058C, strain SHM2 (second series), hits give low values"}, "[16]": {"conditions": "S. cerevisiae deletion strains, locus YLR085C, strain ARP6, hits give low values"}, "[17]": {"conditions": "S. cerevisiae deletion strains, locus YLR262C, strain YPT6, hits give low values"}, "[18]": {"conditions": "S. cerevisiae deletion strains, locus YML094W, strain GIM5, hits give low values"}, "[19]": {"conditions": "S. cerevisiae deletion strains, locus YMR219W, strain ESC1, hits give low values"}, "[20]": {"conditions": "S. cerevisiae deletion strains, locus YNL153C, strain GIM3, hits give low values"}, "[21]": {"conditions": "S. cerevisiae deletion strains, locus YNL298W, strain CLA4 (second series), hits give low values"}, "[22]": {"conditions": "S. cerevisiae deletion strains, locus YNL322C, strain KRE1, hits give low values"}, "[23]": {"conditions": "S. cerevisiae deletion strains, locus YNR030W, strain Alg12, hits give low values"}, "[24]": {"conditions": "S. cerevisiae deletion strains, locus YPL055C, strain LGE1, hits give low values"}, "[25]": {"conditions": "S. cerevisiae deletion strains, locus YPL241C, strain CIN2, hits give low values"}, "[26]": {"conditions": "S. cerevisiae deletion strains, locus YPR135W, strain CTF4, hits give low values"}, "[27]": {"conditions": "S. cerevisiae strains, strain wild type, hits give low values"}, "[28]": {"conditions": "S. cerevisiae deletion strains, locus YCL061C, strain MRC1, hits give low values"}, "[29]": {"conditions": "S. cerevisiae deletion strains, locus YMR263W, strain SAP30, hits give low values"}},
  "note": "In all, about 5,500 compounds went through this assay and about 2,000 (36%) were called active. Another 18% or so got no clear call; they are omitted. The list shows a part of the results. A number with no mark means an inactive call. No stated cut-off is given here; in the data, active means normalized growth mostly below about 0.91 (no sharp cut-off); inconclusive means no clear call, values can overlap the other calls; inactive means mostly above about 0.92.",
  "data": [
    {"smiles": "O=C(NCc1nc(-c2ccc(C(F)(F)F)cc2)no1)Nc1ccc(F)cc1F", "values": [
      {"measurement": "normalized growth", "setting": "[1]", "result": 1.01},
      {"measurement": "normalized growth", "setting": "[2]", "result": 0.987},
      {"measurement": "normalized growth", "setting": "[3]", "result": 0.975},
      {"measurement": "normalized growth", "setting": "[4]", "result": "0.857 (active)"},
      {"measurement": "normalized growth", "setting": "[5]", "result": 1.03},
      {"measurement": "normalized growth", "setting": "[6]", "result": 0.996},
      {"measurement": "normalized growth", "setting": "[7]", "result": 0.996},
      {"measurement": "normalized growth", "setting": "[8]", "result": 1.07},
      {"measurement": "normalized growth", "setting": "[9]", "result": 0.973},
      {"measurement": "normalized growth", "setting": "[10]", "result": 0.997},
      {"measurement": "normalized growth", "setting": "[11]", "result": 1},
      {"measurement": "normalized growth", "setting": "[12]", "result": 0.967},
      {"measurement": "normalized growth", "setting": "[13]", "result": 1.01},
      {"measurement": "normalized growth", "setting": "[14]", "result": 0.981},
      {"measurement": "normalized growth", "setting": "[15]", "result": 1.01},
      {"measurement": "normalized growth", "setting": "[16]", "result": 1.04},
      {"measurement": "normalized growth", "setting": "[17]", "result": 1.02},
      {"measurement": "normalized growth", "setting": "[18]", "result": 0.968},
      {"measurement": "normalized growth", "setting": "[19]", "result": 1},
      {"measurement": "normalized growth", "setting": "S. cerevisiae deletion strains, locus YMR307W, strain GAS1, hits give low values", "result": 0.894},
      {"measurement": "normalized growth", "setting": "[20]", "result": 0.987},
      {"measurement": "normalized growth", "setting": "[21]", "result": 1.03},
      {"measurement": "normalized growth", "setting": "[22]", "result": 1.02},
      {"measurement": "normalized growth", "setting": "[23]", "result": 0.988},
      {"measurement": "normalized growth", "setting": "[24]", "result": 0.846},
      {"measurement": "normalized growth", "setting": "[25]", "result": 0.966},
      {"measurement": "normalized growth", "setting": "[26]", "result": 1.01},
      {"measurement": "normalized growth", "setting": "[27]", "result": 1.02}
    ]},
    {"smiles": "O=C(O)CC(CC(=O)Nc1ccc(I)cc1F)c1ccc(C(F)(F)F)cc1", "note": "(stereo not given)", "values": [
      {"measurement": "normalized growth", "setting": "[1]", "result": 0.99},
      {"measurement": "normalized growth", "setting": "[2]", "result": 0.99},
      {"measurement": "normalized growth", "setting": "[28]", "result": 0.978},
      {"measurement": "normalized growth", "setting": "[3]", "result": 0.985},
      {"measurement": "normalized growth", "setting": "[4]", "result": 0.981},
      {"measurement": "normalized growth", "setting": "[5]", "result": 0.972},
      {"measurement": "normalized growth", "setting": "[6]", "result": 1},
      {"measurement": "normalized growth", "setting": "[7]", "result": 1},
      {"measurement": "normalized growth", "setting": "[8]", "result": 1},
      {"measurement": "normalized growth", "setting": "[9]", "result": 0.981},
      {"measurement": "normalized growth", "setting": "[11]", "result": 1},
      {"measurement": "normalized growth", "setting": "[12]", "result": 0.943},
      {"measurement": "normalized growth", "setting": "[13]", "result": 1.01},
      {"measurement": "normalized growth", "setting": "[14]", "result": 1.02},
      {"measurement": "normalized growth", "setting": "[15]", "result": 0.975},
      {"measurement": "normalized growth", "setting": "[16]", "result": 1},
      {"measurement": "normalized growth", "setting": "[17]", "result": 1.02},
      {"measurement": "normalized growth", "setting": "[18]", "result": 0.989},
      {"measurement": "normalized growth", "setting": "[19]", "result": 0.984},
      {"measurement": "normalized growth", "setting": "[29]", "result": 0.969},
      {"measurement": "normalized growth", "setting": "S. cerevisiae deletion strains, locus YNL128W, strain TEP1, hits give low values", "result": 0.995},
      {"measurement": "normalized growth", "setting": "[20]", "result": 1.01},
      {"measurement": "normalized growth", "setting": "[21]", "result": 1.05},
      {"measurement": "normalized growth", "setting": "[22]", "result": 0.973},
      {"measurement": "normalized growth", "setting": "[23]", "result": 0.927},
      {"measurement": "normalized growth", "setting": "[24]", "result": 0.968},
      {"measurement": "normalized growth", "setting": "[25]", "result": 0.986},
      {"measurement": "normalized growth", "setting": "[26]", "result": 1.03},
      {"measurement": "normalized growth", "setting": "[27]", "result": 1}
    ]},
    {"smiles": "FC(F)(F)c1cc(-n2c(CCc3nc(-c4ccc(Cl)cc4)no3)n[nH]c2=S)cc(C(F)(F)F)c1", "values": [
      {"measurement": "normalized growth", "setting": "[1]", "result": 0.996},
      {"measurement": "normalized growth", "setting": "[2]", "result": 0.991},
      {"measurement": "normalized growth", "setting": "[28]", "result": 0.985},
      {"measurement": "normalized growth", "setting": "[3]", "result": 0.946},
      {"measurement": "normalized growth", "setting": "[5]", "result": 0.867},
      {"measurement": "normalized growth", "setting": "[6]", "result": 1.04},
      {"measurement": "normalized growth", "setting": "[7]", "result": 0.963},
      {"measurement": "normalized growth", "setting": "S. cerevisiae deletion strains, locus YGR229C, strain SMI1, hits give low values", "result": 0.991},
      {"measurement": "normalized growth", "setting": "[8]", "result": 0.993},
      {"measurement": "normalized growth", "setting": "[9]", "result": 1.03},
      {"measurement": "normalized growth", "setting": "[10]", "result": 1.01},
      {"measurement": "normalized growth", "setting": "[11]", "result": 0.978},
      {"measurement": "normalized growth", "setting": "[12]", "result": 0.978},
      {"measurement": "normalized growth", "setting": "[14]", "result": 1.05},
      {"measurement": "normalized growth", "setting": "[15]", "result": 1.01},
      {"measurement": "normalized growth", "setting": "[16]", "result": 0.97},
      {"measurement": "normalized growth", "setting": "[17]", "result": 1.02},
      {"measurement": "normalized growth", "setting": "[18]", "result": 1.03},
      {"measurement": "normalized growth", "setting": "[19]", "result": 0.994},
      {"measurement": "normalized growth", "setting": "[29]", "result": 0.957},
      {"measurement": "normalized growth", "setting": "[20]", "result": 0.95},
      {"measurement": "normalized growth", "setting": "[21]", "result": 0.981},
      {"measurement": "normalized growth", "setting": "[22]", "result": 0.989},
      {"measurement": "normalized growth", "setting": "[23]", "result": 0.975},
      {"measurement": "normalized growth", "setting": "S. cerevisiae deletion strains, locus YOL006C, strain TOP1, hits give low values", "result": 0.994},
      {"measurement": "normalized growth", "setting": "[24]", "result": 0.994},
      {"measurement": "normalized growth", "setting": "[25]", "result": 0.965},
      {"measurement": "normalized growth", "setting": "[26]", "result": 0.879}
    ]}
  ]
}
